Screening results deposited in PubChem BioAssay by National Center for Advancing Translational Sciences (NCATS).
G9a block: qHTS Assay for Inhibitors of Histone Lysine Methyltransferase G9a | G9a H3K9 monomethylation, AlphaScreen, 2 h | hit rate 8.8% among 350,000 | Potency, µM (series often up to 102 µM), without a hit: top-dose activity, negative = inhibition, actives largely listed as inhibitors | AID 504332, 2011; also: % is scaled to controls: 0 for no effect and ±100 for the full control effect; nearly all actives have a fitted effect of over 75% in size
Target sequence (Q96KQ7 913-1193 limits assumed): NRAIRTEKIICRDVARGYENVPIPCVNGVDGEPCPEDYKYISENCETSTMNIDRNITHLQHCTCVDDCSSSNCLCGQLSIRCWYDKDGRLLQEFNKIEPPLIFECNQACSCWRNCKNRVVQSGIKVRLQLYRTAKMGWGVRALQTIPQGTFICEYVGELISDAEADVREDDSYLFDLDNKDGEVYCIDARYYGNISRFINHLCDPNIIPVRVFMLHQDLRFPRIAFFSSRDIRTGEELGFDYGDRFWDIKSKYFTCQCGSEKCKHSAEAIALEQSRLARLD
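Quantitative HTS format: methyltransferase activity on a biotin-tagged H3K9 peptide is measured by AlphaScreen, using a rabbit anti-monomethyl-H3K9 antibody with streptavidin donor and anti-IgG acceptor beads. Final levels are 20 nM enzyme, 500 nM peptide, 20 uM SAM; 2 h RT.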
L3MBTL1 inh: qHTS Assay for the Inhibitors of L3MBTL1 | Lethal(3)malignant brain tumor-like protein 1 (Homo sapiens), Q9Y468 | AlphaScreen L3MBTL1–H3K9me1 peptide binding | Potency, µM (top dose mostly 57.1 µM), inactives show top-dose activity, negative = inhibition, most hits filed as inhibitors | hit rate 0.66% among 230,000 | AID 485360, 2010; also: % is scaled to controls: 0 for no effect and ±100 for the full control effect; nearly all actives have a fitted effect of over 60% in size
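L3MBTL1 (50 nM) pre-complexed 30 min with biotinylated H3(1-15)K9me1 peptide (75 nM), then compounds added for 30 min at room temperature; AlphaScreen streptavidin donor/nickel chelate acceptor beads (10 ug/mL final) read after 30 min dark incubation.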
BAZ2B block: qHTS Assay for Inhibitors of BAZ2B. Bromodomain adjacent to zinc finger domain protein 2B (Homo sapiens), Q9UIF8. AlphaScreen BAZ2B-H3K14Ac peptide displacement. Potency, µM (series often up to 114 µM), for the others: top-dose activity change, negative = inhibition, most hits filed as inhibitors. hit rate 4.4% among 360,000. AID 504333, 2011; also: % is scaled to controls: 0 for no effect and ±100 for the full control effect; nearly all actives have a fitted effect of over 60% in size
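AlphaScreen displacement of biotin-H3(5-23)K14Ac peptide (50 nM final) from BAZ2B (50 nM final) in PBS pH 7.4, 0.01% Tween-20; complex preformed 30 min RT, then compounds (top 110 uM) 30 min RT, beads 20 min dark.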
JMJD2A Tudor: qHTS Assay for Inhibitors of JMJD2A-Tudor Domain | AlphaScreen JMJD2A-Tudor / H3K4me3 peptide binding | hit rate 4.4% among 390,000 | Lysine-specific demethylase 4A (Homo sapiens), O75164 | Potency, µM (highest dose often 114 µM), for inactives: at the highest dose activity change, negative = inhibition, actives largely listed as inhibitors; also: % is scaled to controls: 0 for no effect and ±100 for the full control effect; nearly all actives have a fitted effect of over 50% in size
HP1b chromo inh: HTS for Inhibitors of HP1-beta Chromodomain Interactions with Methylated Histone Tails | Chromobox protein homolog 1 (Homo sapiens), P83916 | Potency, µM (highest dose often 114 µM), for the others: at the highest dose activity change, negative = inhibition, most hits filed as inhibitors | AlphaScreen HP1-beta / biotin-H3K9me3 peptide binding | AID 540317, 2011 | hit rate 0.56% among 390,000; also: nearly all actives have a fitted effect of over 70% in size
Target sequence (P83916 whole entry, looked up): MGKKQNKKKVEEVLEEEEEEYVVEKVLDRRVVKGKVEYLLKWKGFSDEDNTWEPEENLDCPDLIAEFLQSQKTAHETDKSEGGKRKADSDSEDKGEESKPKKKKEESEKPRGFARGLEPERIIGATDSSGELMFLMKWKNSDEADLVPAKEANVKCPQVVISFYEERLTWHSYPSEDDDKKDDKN
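Compound inhibition of the preformed complex between 50 nM HP1-beta and 50 nM biotinylated H3K9me3 peptide was read by AlphaScreen. Buffer was PBS pH 7.4 with 0.01% Tween-20. Incubations ran 30 min at room temperature, with 10 ug/mL donor/acceptor beads.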
The depositor's hits bear a star; ? = inconclusive; . = not tested or not shown; [ ] = remark or other dose. The list is not random: actives were taken first. Their share in the collection is about 11%. Calls follow the shape of the dose curve; as a rule, active = well fitted inhibition curve with a large enough effect; inconclusive = small, poorly fitted or top-dose-only effect; inactive = no such curve, though single readings can be large or run the other way. Potency is read from the fitted curve at half-maximal effect.

SMILES | G9a block | L3MBTL1 inh | BAZ2B block | JMJD2A Tudor | HP1b chromo inh
CO[C@@]1(NC(=O)CSCC#N)C(=O)N2C(C(=O)O)=C(CSc3nnnn3C)CSC21 (stereo not given in full) | -40%[2.33 µM] | . | . | . | .
COc1ccc(N2CCN(C(=S)NC(C)c3ccccc3)CC2)cc1 (stereo not given) | ? | -19% | -35% | -27% | 25%
CCN(Cc1nc(-c2ccc(OC)c(OC)c2)no1)S(=O)(=O)c1ccc(OC)cc1 | 0%[59 µM] | . | 3% | -11% | 30%
N#CCc1nn(Cc2ccc(F)cc2)c(=O)c2ccccc12 | 1% | . | -3% | 20% | 51%
CCOC(=O)c1cc(-c2ccccc2)n(-c2cccc(C(=O)Nc3cccc(C)c3)c2)c1C | ? | . | -27% | ? | 22%
COc1ccc(N2CCN(C(CNC(=O)C(=O)NC3CC3)c3ccco3)CC2)cc1 (stereo not given) | 45µM* | 11% | -25% | -6% | 30%
Cc1oc2cc([N+](=O)[O-])c(O)c([N+](=O)[O-])c2c1C(=O)c1ccc(Cl)cc1 | . | -15% | 32µM* | 50µM* | ?
c1ccc2c(c1)[nH]c1nc(SCCN3CCOCC3)nnc12 | 3.5µM* | 1% | 6% | 79µM* | 18%
O=C(NC(NNc1ccc([N+](=O)[O-])cc1)(C(F)(F)F)C(F)(F)F)c1ccc(F)cc1 | 13µM* | -11% | ? | ? | ?
COc1cccc(C(=O)NC(=S)Nc2ccc(N(C)C)cc2)c1 | 10µM* | ? | 10µM* | 25µM* | ?
O=C(CN1CCN(Cc2ccccc2)CC1)Nc1ccc2c(c1)CCC2 | ? | 8% | -27% | -10% | 23%
N#Cc1c(/N=C/C=C/c2ccccc2)sc2c1CCCC2 | ? | -10% | 22µM* | 45µM* | 18µM*
Cc1ccc(C(=O)Nc2nc(-c3ccco3)c(-c3ccco3)s2)o1 | 14µM* | ? | 20µM* | ? | 50µM*
Cc1c(C(=O)Nc2cccc(C(F)(F)F)c2)oc2ccc3c(c12)C(=O)CC(C)(C)O3 | 8%[59 µM] | . | -12% | 1% | 36%
CN(C)CC[C@@H](c1ccc(Cl)cc1)c1ccccn1 | 21%[59 µM] | . | . | 2% | 33%
Cc1cc(NC(=O)c2cc(-c3ccccn3)nc3ccc(Br)cc23)no1 | . | . | 71µM* | -12% | 33%
O=C(CSC1=NC(=O)C(Cc2ccccc2)C(=O)N1)Nc1ncc(Br)cc1Br (stereo not given) | -4%[59 µM] | . | 2% | -3% | 20%
Cc1ccc(N2CCN(C(=O)Nc3cn(CC(C)C)c(=O)c4ccccc34)CC2)c(C)c1 | ? | . | 0%[57.1 µM] | ? | 18%
Cc1cc2c(s1)c1cnn(Cc3cc(OC(F)(F)F)ccc3F)c(=O)c1n2C | . | . | . | -11% | .
S=c1[nH]nc(-c2ccco2)n1/N=C/c1ccc(Cl)c(Cl)c1 | 1.6µM* | -1% | -12% | 79µM* | -12%
COc1ccc(CNC(=O)CCS(=O)(=O)c2cc(Br)cc3c2N(C(=O)C2CC2)CC3)cc1 | 6%[59 µM] | . | 1% | -10% | 28%
Cc1c(C)n(CC(O)CN2CCN(C)CC2)c2ccccc12 (stereo not given) | ? | . | -35% | -31% | 4%[57 µM]
COc1ccc(/C=N/NC2=NCCCCC2)c(OC)c1 | 11µM* | -1% | -17% | -11% | 27%
COc1cccc(CNC(=O)Cc2ccc(NC(=O)N3CCSc4ncccc43)cc2)c1OC | -2%[59 µM] | . | -15% | -7% | 10%
CCOC(=O)N1CCC(N2C(=O)c3ccc(C(=O)NCc4ccco4)cc3C2=O)CC1 | 71µM* | -14% | 0% | -15% | 3%
SMILES | G9a block | L3MBTL1 inh | BAZ2B block | JMJD2A Tudor | HP1b chromo inh
COc1ccc(OC)c(CNCCNC(=O)c2ccco2)c1 | ? | . | 56µM* | . | .
O=C(Nc1nccs1)c1cc(-c2ccco2)nc2ccccc12 | ? | 14µM* | 50µM* | -32% | -6%
O=C(Nc1ccc(Cl)c(C(F)(F)F)c1)C1CCN(S(=O)(=O)c2cccc3nonc23)CC1 | -32%[59 µM] | . | -3% | -23% | 1%
C#CCOCCOCCOCCNc1nc(N2CCN(C(=O)Cn3cc(CC(C)O)nn3)CC2)nc(N2CCN(C(=O)[C@H](C)n3cc(CCCN=C(N)N)nn3)CC2)n1 (stereo not given in full) | 7.1µM* | 7% | 79µM* | 45µM* | -10%
CCCCCCCCCCCCCCCCCCNC(=O)OCC(COP(=O)([O-])OCC[n+]1ccsc1)OC (stereo not given) | 21µM* | . | . | . | .
CCOC(=O)N1CCN(CCC(=O)Nc2cccc(F)c2)CC1 | -13%[59 µM] | . | -25% | -8% | 25%
Cc1ccc(-c2csc(NC(=O)c3ccno3)n2)cc1 | 50µM* | . | ? | 79µM* | 24%
NC(=O)NC(=O)CC1S/C(=N/N=C2/NC(=O)CS2)NC1=O (stereo not given) | 5µM* | -2% | 20µM* | 28µM* | 21%
N#C/C(=C\c1cn(CC(=O)O)c2ccccc12)C(=O)NCc1ccccc1 | 45µM* | -4% | -19% | ? | 32%
COc1cc(C2C(C(=O)C(C)(C)C)=C(O)C(=O)N2Cc2ccccc2)ccc1O (stereo not given) | . | 3% | ? | ? | 16%
COc1cc(CNCc2cccs2)ccc1OCc1ccccc1 | -2%[59 µM] | 2% | 7% | -6% | 29%
O=C(NCCc1csc(-c2ccc(C(F)(F)F)cc2)n1)c1ccc(F)c(F)c1 | 3%[59 µM] | . | -6% | 11% | 20%[57 µM]
COc1ccc(CC(=O)NCc2ccc(F)cc2)cc1S(=O)(=O)N1CCOCC1 | -13%[59 µM] | 2% | 11% | -5% | 29%
COc1ccc(C(=O)COC(=O)c2ccccn2)c(OC)c1 | . | -1% | . | -20% | 10%[57 µM]
Cc1ccc(C2CC(=O)Nc3cc4c(cc32)OCCO4)cc1Br (stereo not given) | ? | . | ? | ? | -18%
O=C(c1cnc2n(c1=O)CCS2)N(C1CCCCC1)C1CCCCC1 | 79µM* | -1% | 3% | -7% | 40%
COc1ccc(-c2sc(Nc3ccccc3)n[n+]2C)c(C)c1C | . | -2% | 8%[57.1 µM] | -17% | 13%
O=C(NCc1ccc(Cl)cc1)C1CCN(C(=O)Cc2ccccc2)CC1 | -5% | . | 50µM* | -5% | 33%
Cc1cc(N2CCN(C)CC2)nc2ccc(NC(=S)N3CCN(c4ccccn4)CC3)cc12 | 50µM* | . | ? | ? | -2%
O=[N+]([O-])c1ccc(-c2cnc(NO)nc2)cc1 | 7.9µM* | 0% | 5% | ? | 38%
COc1cc(/C=N\NC(=O)c2ccc(-c3ccccc3)cc2)cc(OC)c1OC(C)=O | . | . | -9% | -16% | 21%
